# Experiments:
# Assay in all cases: DAPPL (digital affinity profiling via proximity ligation, sequencing); 10 mM Tris-HCl pH 7.5, 50 mM NaCl, 1 mM DTT, 4% glycerol, room temperature, 30 min; GST-TFs on glutathione beads, 16-mer random dsDNA library, 0.1% formaldehyde crosslink after washing; high values mean tight binding
# [1] = target: T1, FLI1 (Homo sapiens, UniProt Q01543 1-452); conditions: protein: recombinant; tags: N-terminal GST; dsDNA, one strand shown
# T1 sequence: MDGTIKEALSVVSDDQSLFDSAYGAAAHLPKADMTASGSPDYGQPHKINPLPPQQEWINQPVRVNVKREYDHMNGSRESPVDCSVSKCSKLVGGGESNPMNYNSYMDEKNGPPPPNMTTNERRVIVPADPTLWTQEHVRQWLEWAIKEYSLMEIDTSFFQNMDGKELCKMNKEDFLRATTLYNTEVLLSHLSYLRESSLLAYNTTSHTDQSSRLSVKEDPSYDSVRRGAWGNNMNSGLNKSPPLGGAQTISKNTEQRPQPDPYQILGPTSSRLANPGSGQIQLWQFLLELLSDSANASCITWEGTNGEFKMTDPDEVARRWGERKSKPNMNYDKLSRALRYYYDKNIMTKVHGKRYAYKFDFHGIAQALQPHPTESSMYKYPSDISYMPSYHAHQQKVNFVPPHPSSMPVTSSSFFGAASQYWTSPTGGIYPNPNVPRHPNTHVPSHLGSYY
# Outline: (§1)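 Pools of DNA-barcoded human transcription factors, expressed in yeast as GST fusions on glutathione beads and combined with a tag-only sample, were incubated with 200 nmole of a 16-mer random double-stranded DNA library. Incubation took 30 min at room temperature in Tris/NaCl/DTT/glycerol buffer and was followed by washing, 0.1% formaldehyde crosslinking, proximity ligation (BsaI/T4 ligase, 1 h, 37 °C), PCR amplification and sequencing on an Illumina NextSeq500. Binding signal is the ratio of a hexamer's read frequency for a factor to its frequency for the tag-only sample.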
# [2] = target: T2, ELK1 (Homo sapiens, UniProt P19419 1-428); conditions: protein: recombinant; tags: N-terminal GST; dsDNA, one strand shown
# T2 sequence: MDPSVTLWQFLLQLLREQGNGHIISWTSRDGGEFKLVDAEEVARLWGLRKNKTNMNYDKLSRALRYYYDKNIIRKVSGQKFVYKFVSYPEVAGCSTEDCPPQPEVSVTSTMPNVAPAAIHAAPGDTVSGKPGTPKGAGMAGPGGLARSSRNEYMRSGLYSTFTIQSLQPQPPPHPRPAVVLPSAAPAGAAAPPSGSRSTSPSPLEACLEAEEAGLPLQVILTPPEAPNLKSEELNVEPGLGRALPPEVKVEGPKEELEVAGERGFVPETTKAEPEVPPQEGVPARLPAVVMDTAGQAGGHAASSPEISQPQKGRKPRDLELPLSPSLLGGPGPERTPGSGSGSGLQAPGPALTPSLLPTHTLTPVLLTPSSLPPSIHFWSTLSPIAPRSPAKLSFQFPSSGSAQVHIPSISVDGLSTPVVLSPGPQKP
# Outline: as §1
# [3] = target: T3, GABPA (Homo sapiens, UniProt Q06546 1-454); conditions: protein: recombinant; tags: N-terminal GST; dsDNA, one strand shown
# T3 sequence: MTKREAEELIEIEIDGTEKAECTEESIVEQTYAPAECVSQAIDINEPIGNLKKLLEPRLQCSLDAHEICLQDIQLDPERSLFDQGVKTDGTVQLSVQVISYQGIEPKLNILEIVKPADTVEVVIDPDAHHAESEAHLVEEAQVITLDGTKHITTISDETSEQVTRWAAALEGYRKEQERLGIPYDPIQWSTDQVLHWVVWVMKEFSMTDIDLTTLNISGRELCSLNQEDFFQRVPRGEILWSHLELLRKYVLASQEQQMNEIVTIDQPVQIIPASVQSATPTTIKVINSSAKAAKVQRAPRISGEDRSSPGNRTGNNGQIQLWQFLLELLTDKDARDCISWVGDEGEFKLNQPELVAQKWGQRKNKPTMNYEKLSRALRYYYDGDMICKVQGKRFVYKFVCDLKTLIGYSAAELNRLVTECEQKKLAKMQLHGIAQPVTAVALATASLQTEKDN
# Outline: as §1
# [4] = target: T4, ERG (Homo sapiens, UniProt P11308 1-479); conditions: protein: recombinant; tags: N-terminal GST; dsDNA, one strand shown
# T4 sequence: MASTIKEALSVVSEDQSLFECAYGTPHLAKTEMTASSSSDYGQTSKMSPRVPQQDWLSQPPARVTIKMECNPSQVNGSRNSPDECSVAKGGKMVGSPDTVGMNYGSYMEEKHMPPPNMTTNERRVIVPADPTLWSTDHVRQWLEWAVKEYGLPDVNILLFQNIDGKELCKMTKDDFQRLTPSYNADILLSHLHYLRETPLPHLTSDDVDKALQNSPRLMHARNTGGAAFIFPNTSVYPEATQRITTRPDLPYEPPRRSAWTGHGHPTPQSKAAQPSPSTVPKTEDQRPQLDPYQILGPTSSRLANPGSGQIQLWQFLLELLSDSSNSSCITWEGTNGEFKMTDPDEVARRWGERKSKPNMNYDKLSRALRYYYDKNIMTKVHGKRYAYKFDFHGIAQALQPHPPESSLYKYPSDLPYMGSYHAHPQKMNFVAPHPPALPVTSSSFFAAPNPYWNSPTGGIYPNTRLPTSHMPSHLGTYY
# Outline: as §1
# [5] = target: ELF1 (Homo sapiens, UniProt P32519 1-619); conditions: protein: recombinant; tags: N-terminal GST; dsDNA, one strand shown
# Outline: as §1
# [6] = target: T5, EHF (Homo sapiens, UniProt Q9NZC4 1-300); conditions: protein: recombinant; tags: N-terminal GST; dsDNA, one strand shown
# T5 sequence: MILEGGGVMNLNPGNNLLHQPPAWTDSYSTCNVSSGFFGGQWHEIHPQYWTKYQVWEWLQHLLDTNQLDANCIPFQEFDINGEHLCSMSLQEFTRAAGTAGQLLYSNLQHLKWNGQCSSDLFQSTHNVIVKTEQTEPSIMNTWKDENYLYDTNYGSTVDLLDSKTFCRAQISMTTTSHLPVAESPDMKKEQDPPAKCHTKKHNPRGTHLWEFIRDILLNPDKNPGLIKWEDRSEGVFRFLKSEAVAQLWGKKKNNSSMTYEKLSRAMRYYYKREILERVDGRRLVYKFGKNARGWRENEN
# Outline: as §1
# [7] = target: SPI1 (Homo sapiens, UniProt P17947 1-270); conditions: protein: recombinant; tags: N-terminal GST; dsDNA, one strand shown
# Outline: as §1
# [8] = target: SPIB (Homo sapiens, UniProt Q01892 1-262); conditions: protein: recombinant; tags: N-terminal GST; dsDNA, one strand shown
# Outline: as §1
# [9] = target: T6, ELK3 (Homo sapiens, UniProt P41970 1-407); conditions: protein: recombinant; tags: N-terminal GST; dsDNA, one strand shown
# T6 sequence: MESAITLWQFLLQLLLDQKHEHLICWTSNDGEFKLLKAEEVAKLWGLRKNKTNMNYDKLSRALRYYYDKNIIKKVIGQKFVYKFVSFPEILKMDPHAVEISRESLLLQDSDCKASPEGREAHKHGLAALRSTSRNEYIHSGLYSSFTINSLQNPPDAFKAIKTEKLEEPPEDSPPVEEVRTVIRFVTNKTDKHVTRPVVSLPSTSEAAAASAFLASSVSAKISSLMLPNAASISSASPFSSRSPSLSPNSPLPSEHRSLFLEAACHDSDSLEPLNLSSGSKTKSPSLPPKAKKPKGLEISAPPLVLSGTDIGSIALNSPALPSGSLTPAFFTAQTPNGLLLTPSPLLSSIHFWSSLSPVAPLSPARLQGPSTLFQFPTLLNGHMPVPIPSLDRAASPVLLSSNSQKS
# Outline: as §1
# [10] = target: T7, FEV (Homo sapiens, UniProt Q99581 1-238); conditions: protein: recombinant; tags: N-terminal GST; dsDNA, one strand shown
# T7 sequence: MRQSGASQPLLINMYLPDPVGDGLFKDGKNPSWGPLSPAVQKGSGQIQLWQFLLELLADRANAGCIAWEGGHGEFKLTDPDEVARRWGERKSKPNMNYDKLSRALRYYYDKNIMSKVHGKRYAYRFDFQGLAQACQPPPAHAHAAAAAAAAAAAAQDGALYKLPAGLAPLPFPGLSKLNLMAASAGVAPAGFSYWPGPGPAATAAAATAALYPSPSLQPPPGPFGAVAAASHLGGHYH
# Outline: as §1
# [11] = target: ETV5 (Homo sapiens, UniProt P41161 1-510); conditions: protein: recombinant; tags: N-terminal GST; dsDNA, one strand shown
# Outline: as §1
# [12] = target: HSF1 (Homo sapiens, UniProt Q00613 1-529); conditions: protein: recombinant; tags: N-terminal GST; chain copies: 3; dsDNA, one strand shown
# Outline: as §1
# [13] = target: T8, SPIC (Homo sapiens, UniProt Q8N5J4 1-248); conditions: protein: recombinant; tags: N-terminal GST; dsDNA, one strand shown
# T8 sequence: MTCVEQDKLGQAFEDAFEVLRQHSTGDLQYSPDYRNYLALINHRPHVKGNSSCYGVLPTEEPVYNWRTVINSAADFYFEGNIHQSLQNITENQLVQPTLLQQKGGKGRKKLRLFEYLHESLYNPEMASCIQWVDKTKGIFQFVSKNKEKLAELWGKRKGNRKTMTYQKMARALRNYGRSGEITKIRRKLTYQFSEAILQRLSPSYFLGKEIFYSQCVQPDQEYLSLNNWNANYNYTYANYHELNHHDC
# Outline: as §1
# [14] = target: ELF4 (Homo sapiens, UniProt Q99607 1-663); conditions: protein: recombinant; tags: N-terminal GST; dsDNA, one strand shown
# Outline: as §1
# [15] = target: T9, ELK4 (Homo sapiens, UniProt P28324-2 1-405); conditions: protein: recombinant; tags: N-terminal GST; dsDNA, one strand shown
# T9 sequence: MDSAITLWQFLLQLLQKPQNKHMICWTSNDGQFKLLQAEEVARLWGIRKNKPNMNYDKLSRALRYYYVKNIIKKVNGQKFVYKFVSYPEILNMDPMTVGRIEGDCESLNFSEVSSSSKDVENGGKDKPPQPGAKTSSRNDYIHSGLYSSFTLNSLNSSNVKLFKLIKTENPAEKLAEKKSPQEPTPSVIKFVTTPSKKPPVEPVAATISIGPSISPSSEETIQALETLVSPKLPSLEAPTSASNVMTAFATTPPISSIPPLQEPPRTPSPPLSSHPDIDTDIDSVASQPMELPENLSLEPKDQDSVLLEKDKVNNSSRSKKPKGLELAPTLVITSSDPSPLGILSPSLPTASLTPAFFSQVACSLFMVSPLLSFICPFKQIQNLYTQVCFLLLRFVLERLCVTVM
# Outline: as §1
# [16] = target: T10, ETV2 (Homo sapiens, UniProt O00321 1-342); conditions: protein: recombinant; tags: N-terminal GST; dsDNA, one strand shown
# T10 sequence: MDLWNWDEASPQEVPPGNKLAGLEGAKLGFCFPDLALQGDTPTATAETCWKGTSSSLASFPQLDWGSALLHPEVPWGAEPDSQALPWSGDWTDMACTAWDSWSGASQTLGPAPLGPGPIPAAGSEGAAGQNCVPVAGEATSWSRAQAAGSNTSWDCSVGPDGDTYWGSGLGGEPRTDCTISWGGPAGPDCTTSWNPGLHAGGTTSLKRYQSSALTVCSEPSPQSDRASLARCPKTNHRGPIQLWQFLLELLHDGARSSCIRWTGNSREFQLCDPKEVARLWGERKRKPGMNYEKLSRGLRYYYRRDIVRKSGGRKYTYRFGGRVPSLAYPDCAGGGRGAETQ
# Outline: as §1
# [17] = target: T11, ELF3 (Homo sapiens, UniProt P78545 1-371); conditions: protein: recombinant; tags: N-terminal GST; dsDNA, one strand shown
# T11 sequence: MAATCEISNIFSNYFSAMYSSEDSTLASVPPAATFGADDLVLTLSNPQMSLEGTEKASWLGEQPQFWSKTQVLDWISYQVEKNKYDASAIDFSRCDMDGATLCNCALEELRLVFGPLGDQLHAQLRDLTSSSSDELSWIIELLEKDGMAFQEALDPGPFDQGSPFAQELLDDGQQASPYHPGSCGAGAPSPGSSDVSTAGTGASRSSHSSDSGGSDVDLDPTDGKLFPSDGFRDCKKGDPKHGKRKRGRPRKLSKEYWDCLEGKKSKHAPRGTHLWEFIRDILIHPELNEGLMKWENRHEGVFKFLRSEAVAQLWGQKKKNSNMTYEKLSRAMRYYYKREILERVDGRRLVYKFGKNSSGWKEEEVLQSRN
# Outline: as §1
# [18] = target: CRX (Homo sapiens, UniProt O43186 1-299); conditions: protein: recombinant; tags: N-terminal GST; dsDNA, one strand shown
# Outline: as §1
# [19] = target: ETV1 (Homo sapiens, UniProt P50549 1-477); conditions: protein: recombinant; tags: N-terminal GST; dsDNA, one strand shown
# Outline: as §1
# Chain of SPIB (Q01892 whole entry): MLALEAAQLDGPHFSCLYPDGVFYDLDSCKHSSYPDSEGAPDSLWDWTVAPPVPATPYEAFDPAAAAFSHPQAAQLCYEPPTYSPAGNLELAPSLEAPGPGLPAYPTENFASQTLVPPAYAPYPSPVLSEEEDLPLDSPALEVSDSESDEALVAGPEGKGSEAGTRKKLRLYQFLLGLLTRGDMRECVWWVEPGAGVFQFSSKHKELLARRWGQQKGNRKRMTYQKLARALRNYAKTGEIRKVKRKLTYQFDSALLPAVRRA
# Chain of ELF4 (Q99607 whole entry): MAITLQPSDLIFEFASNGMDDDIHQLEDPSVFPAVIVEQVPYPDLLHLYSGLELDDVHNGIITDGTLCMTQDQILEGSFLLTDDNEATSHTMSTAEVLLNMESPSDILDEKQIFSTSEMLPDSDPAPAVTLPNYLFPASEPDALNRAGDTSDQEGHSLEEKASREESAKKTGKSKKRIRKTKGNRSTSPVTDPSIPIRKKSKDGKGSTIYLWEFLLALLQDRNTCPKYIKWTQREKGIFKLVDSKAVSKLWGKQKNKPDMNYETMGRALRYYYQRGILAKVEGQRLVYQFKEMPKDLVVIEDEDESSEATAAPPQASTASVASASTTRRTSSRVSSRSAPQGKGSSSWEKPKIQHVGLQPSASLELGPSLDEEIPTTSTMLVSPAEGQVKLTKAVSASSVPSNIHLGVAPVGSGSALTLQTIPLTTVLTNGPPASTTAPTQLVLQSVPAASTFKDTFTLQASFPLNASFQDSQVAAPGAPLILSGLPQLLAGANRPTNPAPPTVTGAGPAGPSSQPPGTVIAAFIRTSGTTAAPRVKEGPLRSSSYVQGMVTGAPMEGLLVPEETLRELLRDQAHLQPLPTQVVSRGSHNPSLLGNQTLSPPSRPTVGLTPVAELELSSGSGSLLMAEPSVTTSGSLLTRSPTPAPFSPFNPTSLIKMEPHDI
# Chain of ETV1 (P50549 whole entry): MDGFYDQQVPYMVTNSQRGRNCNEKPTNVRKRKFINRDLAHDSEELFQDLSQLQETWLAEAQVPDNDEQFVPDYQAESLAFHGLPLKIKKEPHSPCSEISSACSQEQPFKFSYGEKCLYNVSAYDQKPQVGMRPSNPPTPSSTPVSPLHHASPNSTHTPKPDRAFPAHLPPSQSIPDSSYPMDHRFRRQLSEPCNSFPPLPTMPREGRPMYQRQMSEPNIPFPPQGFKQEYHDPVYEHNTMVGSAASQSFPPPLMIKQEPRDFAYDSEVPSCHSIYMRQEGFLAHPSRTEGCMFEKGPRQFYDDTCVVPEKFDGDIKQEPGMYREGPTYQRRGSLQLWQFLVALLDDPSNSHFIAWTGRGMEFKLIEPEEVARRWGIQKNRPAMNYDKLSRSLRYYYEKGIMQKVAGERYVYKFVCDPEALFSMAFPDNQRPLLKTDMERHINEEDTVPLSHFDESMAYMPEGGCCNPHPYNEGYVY
# Chain of ELF1 (P32519 whole entry): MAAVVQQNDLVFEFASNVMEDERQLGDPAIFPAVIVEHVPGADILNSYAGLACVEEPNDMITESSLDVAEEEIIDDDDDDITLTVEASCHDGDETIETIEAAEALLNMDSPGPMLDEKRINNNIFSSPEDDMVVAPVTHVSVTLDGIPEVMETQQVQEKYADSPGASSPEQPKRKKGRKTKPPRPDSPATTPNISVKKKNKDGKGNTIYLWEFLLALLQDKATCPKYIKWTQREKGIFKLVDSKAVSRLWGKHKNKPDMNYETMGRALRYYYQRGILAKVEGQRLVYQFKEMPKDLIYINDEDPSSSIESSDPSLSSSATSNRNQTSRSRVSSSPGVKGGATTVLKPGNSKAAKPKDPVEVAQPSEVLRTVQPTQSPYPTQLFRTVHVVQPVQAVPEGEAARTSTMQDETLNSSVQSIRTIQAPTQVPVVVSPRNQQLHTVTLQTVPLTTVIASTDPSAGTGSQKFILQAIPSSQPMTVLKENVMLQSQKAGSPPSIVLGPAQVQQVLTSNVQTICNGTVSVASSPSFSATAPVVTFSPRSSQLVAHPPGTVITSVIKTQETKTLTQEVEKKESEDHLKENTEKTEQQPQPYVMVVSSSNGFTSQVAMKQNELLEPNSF
# Chain of ETV5 (P41161 whole entry): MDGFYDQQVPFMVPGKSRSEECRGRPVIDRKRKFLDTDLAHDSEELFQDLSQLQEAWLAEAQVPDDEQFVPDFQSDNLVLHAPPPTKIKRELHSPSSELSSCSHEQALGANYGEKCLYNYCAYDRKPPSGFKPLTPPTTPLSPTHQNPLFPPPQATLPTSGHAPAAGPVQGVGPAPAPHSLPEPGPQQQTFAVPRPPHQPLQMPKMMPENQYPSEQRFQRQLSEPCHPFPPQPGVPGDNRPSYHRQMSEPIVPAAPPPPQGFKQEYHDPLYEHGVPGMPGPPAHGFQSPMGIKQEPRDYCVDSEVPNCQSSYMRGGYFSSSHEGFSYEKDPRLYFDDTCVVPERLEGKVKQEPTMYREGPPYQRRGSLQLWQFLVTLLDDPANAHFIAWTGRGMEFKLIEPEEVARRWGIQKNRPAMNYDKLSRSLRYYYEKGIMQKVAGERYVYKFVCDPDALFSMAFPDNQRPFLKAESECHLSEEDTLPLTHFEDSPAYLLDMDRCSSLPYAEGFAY
# Chain of HSF1 (Q00613 whole entry): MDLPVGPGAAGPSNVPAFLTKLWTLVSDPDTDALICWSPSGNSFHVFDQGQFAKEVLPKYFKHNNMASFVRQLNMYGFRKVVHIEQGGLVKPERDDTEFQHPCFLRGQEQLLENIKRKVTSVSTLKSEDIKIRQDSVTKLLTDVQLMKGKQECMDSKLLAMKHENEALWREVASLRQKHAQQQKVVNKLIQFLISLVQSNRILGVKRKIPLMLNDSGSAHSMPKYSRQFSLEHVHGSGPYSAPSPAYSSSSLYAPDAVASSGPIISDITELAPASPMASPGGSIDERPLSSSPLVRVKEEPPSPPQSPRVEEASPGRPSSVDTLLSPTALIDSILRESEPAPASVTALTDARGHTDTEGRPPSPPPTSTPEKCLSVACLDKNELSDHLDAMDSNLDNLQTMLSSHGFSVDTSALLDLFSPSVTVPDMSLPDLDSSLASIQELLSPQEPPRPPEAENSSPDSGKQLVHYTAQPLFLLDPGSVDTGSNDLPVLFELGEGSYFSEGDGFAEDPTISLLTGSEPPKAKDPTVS
# Chain of CRX (O43186 whole entry): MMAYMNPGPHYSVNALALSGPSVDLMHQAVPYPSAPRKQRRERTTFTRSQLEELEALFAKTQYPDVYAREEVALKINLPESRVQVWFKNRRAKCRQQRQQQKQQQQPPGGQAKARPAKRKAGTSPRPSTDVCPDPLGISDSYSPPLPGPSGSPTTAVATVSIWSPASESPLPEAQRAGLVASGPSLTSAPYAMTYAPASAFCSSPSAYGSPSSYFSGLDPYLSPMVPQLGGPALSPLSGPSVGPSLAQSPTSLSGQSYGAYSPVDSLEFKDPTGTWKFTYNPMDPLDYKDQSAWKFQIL
sequence,measurement,setting,value
ATTCTC,binding signal,[1],"1.35 fold enrichment (6-mer frequency, TF over GST control)"
same,binding signal,[2],"1.27 fold enrichment (6-mer frequency, TF over GST control)"
same,binding signal,[3],"1.32 fold enrichment (6-mer frequency, TF over GST control)"
same,binding signal,[4],"1.25 fold enrichment (6-mer frequency, TF over GST control)"
same,binding signal,[5],"1.24 fold enrichment (6-mer frequency, TF over GST control)"
same,binding signal,[6],"1.27 fold enrichment (6-mer frequency, TF over GST control)"
same,binding signal,[7],"1.27 fold enrichment (6-mer frequency, TF over GST control)"
same,binding signal,[8],"1.32 fold enrichment (6-mer frequency, TF over GST control)"
same,binding signal,[9],"1.42 fold enrichment (6-mer frequency, TF over GST control)"
same,binding signal,[10],"1.32 fold enrichment (6-mer frequency, TF over GST control)"
same,binding signal,[11],"1.31 fold enrichment (6-mer frequency, TF over GST control)"
same,binding signal,[12],"2.42 fold enrichment (6-mer frequency, TF over GST control)"
same,binding signal,[13],"1.15 fold enrichment (6-mer frequency, TF over GST control)"
same,binding signal,[14],"1.35 fold enrichment (6-mer frequency, TF over GST control)"
same,binding signal,[15],"1.25 fold enrichment (6-mer frequency, TF over GST control)"
same,binding signal,[16],"1.36 fold enrichment (6-mer frequency, TF over GST control)"
same,binding signal,[17],"1.2 fold enrichment (6-mer frequency, TF over GST control)"
same,binding signal,[18],"1.69 fold enrichment (6-mer frequency, TF over GST control)"
same,binding signal,[19],"1.23 fold enrichment (6-mer frequency, TF over GST control)"

# Reference: paper PMC7862700, “An all-to-all approach to the identification of sequence-specific readers for epigenetic DNA modifications on cytosine”
